# From PubChem BioAssay
# Rows were chosen to be rich in hits. Some 2.4% of all compounds tested hit in one or more screens of this group.
# HSF1 inh: HSF1 inhibition. NIH3T3-HGL HSE-luciferase, MG132-induced, luminescence 8 h; active compounds read low. activity change, negative = inhibition, % at 7.5 µM (by protocol). actives 0.77% (n = 300,000). AID 2098;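 active = more than half of replicate wells show activity change below -50%, luminescence cut by over half; inconclusive = some wells, but at most half, below -50%; inactive = no replicate well below -50%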;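 note: luciferase reports HSF-1 transcriptional activity via heat shock element; 0% = median of DMSO wells and -100% = zero luminescence signal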
# NOD2 RIPK2 PPI: blocks binding of human NOD2 to RIPK2; O43353; CHO BLA complementation NOD2-RIPK2, CCF4 ratio; inhibition, % at 4.98 µM; actives 0.38% (n = 360,000); in the data active = inhibition above about 21%;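 note: 0% = vehicle only and 100% = reference blocker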
# Target sequence (O43353 whole entry, looked up): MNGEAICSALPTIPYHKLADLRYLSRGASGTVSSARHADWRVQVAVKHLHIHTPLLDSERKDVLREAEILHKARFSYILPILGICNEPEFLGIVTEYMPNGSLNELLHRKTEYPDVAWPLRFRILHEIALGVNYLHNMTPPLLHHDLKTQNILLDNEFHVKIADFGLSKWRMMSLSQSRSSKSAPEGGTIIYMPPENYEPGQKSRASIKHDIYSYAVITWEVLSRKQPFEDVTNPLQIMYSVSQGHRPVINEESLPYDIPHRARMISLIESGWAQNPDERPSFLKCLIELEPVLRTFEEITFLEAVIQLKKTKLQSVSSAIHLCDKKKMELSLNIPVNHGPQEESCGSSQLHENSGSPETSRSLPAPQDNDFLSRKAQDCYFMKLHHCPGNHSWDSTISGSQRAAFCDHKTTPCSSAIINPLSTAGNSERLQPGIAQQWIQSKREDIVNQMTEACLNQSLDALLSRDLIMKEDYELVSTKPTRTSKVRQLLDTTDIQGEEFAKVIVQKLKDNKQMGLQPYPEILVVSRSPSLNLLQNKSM
# TLR9-MyD88 block: inhibitors of human TLR9-MyD88 binding. inhibition, % at 4.98 µM. CHO BLA complementation TLR9-MyD88, CCF4 FRET ratio. Q9NR96+Q99836. actives 0.21% (n = 340,000). AID 504734;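 active = inhibition above the mean over all tested compounds plus 3 SD, cut at about 21% in these data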;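 note: 0% = DMSO only wells and 100% = clavulanate BLA inhibitor control wells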
# TLR4-MyD88 BLA: blocks binding of human TLR4 to MyD88; O00206+Q99836; HeLa CL3-4 TLR4/MyD88 BLA complementation, FRET ratio; inhibition, % at 8.4 µM; actives 0.18% (n = 200,000); AID 861; in the data active = inhibition above about 25%;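 note: 0% = vehicle and 100% = reference inhibitor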
# HSF1 activator: increases HSF-1 driven luciferase reporter signal; NIH3T3-HGL HSF-1 luciferase reporter, MG132, 8 h; 100% = twice DMSO control signal; AID 504408; actives 1.7% (n = 300,000); activation, % at 9 µM;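 active = mean replicate activation of at least 50% with a set share of replicates each reaching 50%; inconclusive = only one of those two conditions met; inactive = mean below 50% and too few replicates reaching it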;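 note: 0% = median of the neutral control wells and 100% = twice that signal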
# * = called active by the depositor; ? = inconclusive; · = no result given.
SMILES,HSF1 inh,NOD2 RIPK2 PPI,TLR9-MyD88 block,TLR4-MyD88 BLA,HSF1 activator
COc1cc(C(CC(=O)Nc2ccccn2)N2Cc3ccccc3C2=O)cc(OC)c1OC (stereo not drawn),4.9,-16.8,-9.7,·,12.9
CC1CCc2c(sc(NC(=O)CSc3nc(N)cc(=O)[nH]3)c2C(N)=O)C1 (stereo not drawn),·,2.7,4.7,·,·
NS(=O)(=O)c1ccc(CCNC(=O)c2cc(-c3ccccc3)nc3ccccc23)cc1,21.0,-8.6,6.1,0.8,64.1*
Cc1ccc(S(=O)(=O)CC(CN2CCCCC2)N2CCCCC2)cc1 (stereo not drawn),11.7,0.2,-2.0,0.2,20.0
CC(=O)N1c2ccc(F)c(F)c2C[C@H]1C,·,-55.4,0.3,·,·
C=CCSC1=C(C#N)C(c2cccc(OC)c2)CC(=O)N1 (stereo not drawn),8.4,-12.8,-6.4,5.1,51.0*
COc1ccc(C(CNC(=O)C(C)Oc2ccc(Br)cc2)N2CCCC2)cc1 (stereo not drawn),2.9,-3.6,-9.4,·,-1.6
Cc1ccc(/C=C/C(=O)N2CC(C)CC(C)C2)o1 (stereo not drawn),43.8,-2.3,4.9,3.8,51.2*
COc1cc(OC)cc(-c2nnc(Sc3ccc(C=O)cc3[N+](=O)[O-])o2)c1,88.4,·,·,17.2,141.8*
COCCN(C(=S)Nc1c(C)cc(C)cc1C)C(C)c1cccnc1 (stereo not drawn),-7.9,-5.7,7.9,-6.4,-1.4
COCCn1c(C)cc(C2=NNC(=NC3CC3)SC2)c1C,-63.6*,8.9,4.6,-3.3,-66.8
COc1ccc(C=C2C(=O)OC(C)(C)OC2=O)cc1OC,-4.0,-5.0,-1.6,·,13.1
Nc1nnc(-c2cc3ccccc3oc2=O)s1,-2.6,11.8,14.0,13.8,10.3
CCN1C(=O)S/C(=C\c2ccc(N3CCOCC3)cc2C)C1=O,44.7,-3.8,-0.4,3.7,65.1*
CC12CCC(=O)C=C1C(F)CC1C2C(O)CC2(C)C1CCC2(O)C(=O)CO (stereo not drawn),·,11.4,7.0,·,·
COc1cccc(CNc2nc(-c3cccnc3)nc3ccccc23)c1,21.8,2.7,5.3,4.3,69.5*
COc1ccc(CNC[C@H]2O[C@@H](n3ccc(=O)[nH]c3=O)[C@H](O)[C@@H]2O)cc1OC,·,0.8,-1.6,·,·
CCOc1ccc(S(=O)(=O)N2CCN(C(=O)C3CC3C)CC2)cc1 (stereo not drawn),·,-3.5,-8.6,·,·
Oc1ccccc1N1CCN(c2ncnc3scc(-c4ccc(F)cc4)c23)CC1,-83.2*,-4.2,-5.2,·,-87.0
Cc1ccc2nc(SCc3ccc([N+](=O)[O-])cc3)[nH]c2c1,67.3,1.4,5.5,9.1,82.2*
Cc1ccc(S(=O)(=O)N2CCCCC2)cc1NC(=O)c1ccc2c(c1)OCO2,25.6,-3.3,8.1,-0.8,68.6*
Cc1ccc(S(=O)(=O)NCCOc2nc(N3CCOCC3)nc(N3CCOCC3)n2)cc1,22.2,-2.6,-3.0,-1.9,57.8*
Oc1ccc(/C=N/Nc2ccnc3cc(Cl)ccc23)c(O)c1,80.8,10.0,9.2,·,99.5*
NC(=O)c1ccc(NC(=O)C#Cc2ccccc2)cc1,51.1,6.3,1.8,·,60.6*
CCN(Cc1ccccc1)c1ccc(/C=C(\C#N)c2ccccn2)cc1,53.0,6.0,2.6,9.2,102.6*
SMILES,HSF1 inh,NOD2 RIPK2 PPI,TLR9-MyD88 block,TLR4-MyD88 BLA,HSF1 activator
OC(c1ccccc1)c1ncc(-c2ccccc2F)[nH]1 (stereo not drawn),·,13.2,·,·,·
O=C(Oc1cc(=O)oc2c1c(=O)n1c3c(cccc23)CC1)c1ccc(F)cc1,-67.3*,-9.9,·,·,-75.0
COc1cccc(-c2c(C(=O)N/N=C/c3ccc(C)s3)nnn2-c2nonc2N)c1,-87.4*,3.8,11.7,·,-89.3
COC(=O)N/N=C/c1cccc(OCCSc2ccc(Cl)cc2)c1,22.6,-6.6,-5.3,-0.3,56.5*
CN(C)c1cccc(CNC(=O)c2csc([C@H]3C[C@H](O)[C@@H](CO)O3)n2)c1,·,10.3,·,·,·
Cc1c(/C=N\NC(=O)c2ccc(F)cc2)cnn1C,10.3,3.1,1.3,-1.9,-1.8
CC(=O)[C@H]1CC[C@@H](c2ccccc2)N(S(=O)(=O)c2ccc(C)cc2)C1,·,-8.2,·,·,·
COC(=O)C1(C(=O)OC)Cc2ccccc2N(S(=O)(=O)c2ccc(C)cc2)C1CC(C)=O (stereo not drawn),·,-7.4,·,·,·
COc1cc(-c2cn(S(=O)(=O)c3cccc4nsnc34)nc2N)cc(OC)c1OC,19.1,-13.9,-7.0,5.3,59.3*
Cc1cc(SCC(=O)Nc2ccc3[nH]c(=O)[nH]c3c2)nc2ccccc12,·,-16.2,-2.2,·,·
Cc1ccc(SCC(=O)Nc2ccc(-c3nnc(-c4ccco4)o3)cc2)cc1,43.7,-3.0,-0.6,-1.9,77.7*
CCNC(=O)C1(C)CCN(C(=O)c2ccccc2OC)C1 (stereo not drawn),·,3.6,·,·,·
O=C(CCCC(=O)c1ccc(F)cc1)c1ccc(F)cc1,50.3,-4.8,-6.6,·,81.4*
CCCCn1c(SCC(=O)Nc2cc(C)on2)nc2cc(S(N)(=O)=O)ccc21,·,2.5,2.7,·,·
CCCCn1c(SCc2c(C)noc2C)nc2cc(S(N)(=O)=O)ccc21,30.4,1.9,3.5,5.1,51.7*
Cc1cccc(C)c1NC(=O)/C(C#N)=C/c1cccs1,7.8,-5.3,10.4,5.5,-11.3
Cc1ccccc1CN1CCN(C(=O)c2ccc(F)cc2)CC1,-62.8*,0.7,-3.1,·,-70.3
COc1ccc(-c2nnc3ccc(SCC(=O)NCC4CCCO4)nn23)cc1 (stereo not drawn),30.5,0.5,-5.4,-5.3,95.3*
CC(C)(C)NC(=O)C(C1CC1)n1c(=O)c(-c2ccco2)nc2ccccc21 (stereo not drawn),·,-10.6,·,·,·
CC(=O)Nc1ccc(-c2nnn(CC(=O)Nc3ccc4c(c3)OCO4)n2)cc1Cl,-59.2*,-5.0,-0.9,-4.7,-67.2
Cc1c(C(=O)Nc2ccccn2)oc2ccccc12,23.3,-3.6,-13.3,-1.8,40.7
COC(=O)C=CSC(=S)C1CCCC1=N (stereo not drawn),·,4.0,-5.3,·,·
CC12CCC(=O)N1C(C(=O)Nc1ccccc1F)CS2 (stereo not drawn),3.8,1.2,3.1,·,27.0
CN(Cc1c(C(=O)N/N=C/c2ccc(O)cc2)nnn1-c1nonc1N)C1CCCCC1,-0.4,2.9,2.4,·,-5.7
CCn1c(=O)cc(SCC(=O)Nc2ccc(OC)c(OC)c2)c2ccccc21,2.7,-16.1,-19.3,7.4,3.7
SMILES,HSF1 inh,NOD2 RIPK2 PPI,TLR9-MyD88 block,TLR4-MyD88 BLA,HSF1 activator
Cc1ccc(NC2c3ncccc3C(=O)N2C2CCCCC2)cc1 (stereo not drawn),33.7,2.0,-0.1,1.8,66.7*
CCOC(=O)c1nnn(CC(=O)NC(=O)Nc2ccccc2)c1C(=O)OCC,-0.1,-10.2,10.2,8.2,-5.7
Cc1c(C(=O)NCCc2ccccc2)oc2ccccc12,32.5,-10.0,-2.2,·,62.2*
CC(C)Oc1cccc(OCCN2C(=O)c3ccccc3C2=O)c1,8.3,1.9,-5.1,16.1,11.7
CC(C)OC(=O)n1c(=S)oc2ccccc21,1.1,-4.7,0.4,6.6,7.0
CNc1ccc(-c2cc(OC)ccc2OC)cn1,·,-11.3,·,·,·
O=C(O)c1ccccc1C(=O)Nc1ccccc1,3.7,1.1,-3.9,12.8,-12.8
COc1ccc(Oc2ccc(N/C=C/C(=O)C(C)(C)C)cc2)cc1,13.6,-8.6,1.6,19.3,21.9
Cc1cc2nnc(SCC(=O)NC3CCCCC3)n2c(N)n1,-6.2,0.1,0.6,·,4.9
